# Bioassay records (PubChem)
# HepG2 viability: kills HepG2 cells in TGF-b inhibitor counter-screen | 410,000 compounds, 0.76% hits | HepG2 CAGA-GFP viability, ATP luminescence, 18 h | Potency, µM (titrated, usually from 46.1 µM), for the others: top-dose activity change, negative = cytotoxicity, hits mostly cytotoxic
#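 HepG2 CAGA-GFP cells (1000/well, DMEM with 1% FBS) received compound, then TGF-beta at 500 pg/mL final, and were incubated 18 hours at 37 degrees C. Viability was read by CellTiter-Glo luminescence. Media-only wells were set as complete cell-killing and DMSO as no toxicity.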
# ATXN viability: cell viability loss in ATXN counter-screen. S2 cells (HEK-293 line with an ATXN2-luciferase reporter) viability, CellTiter-Fluor protease fluorescence, 24 h. Potency, µM (series often up to 56.7 µM), most hits filed as cytotoxic. 400,000 compounds, 0.49% hits. AID 651635; note: nearly all actives have a fitted effect of over 40% in size
# ATXN2 expr inh: inhibitors of ATXN2 expression; 360,000 compounds, 0.72% hits; AID 1745845; Potency, µM (top dose mostly 57 µM), without a hit: at the top dose activity change, negative = inhibition, most hits filed as inhibitors; HEK-293 ATXN2-luciferase reporter, luminescence, 24 h; note: % is set by controls: 0 for no effect and ±100 for the full control effect; nearly all actives have a fitted effect of over 55% in size
#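 ATXN2-luciferase reporter cells (luciferase flanked by upstream and downstream ATXN2 gene portions) were treated 24 h at 37 °C with compounds at up to 57 uM. SteadyGlo luminescence gave expression; GF-AFC fluorescence gave viability.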
# TGFb inhibitor: inhibitors of TGF-b signaling | HepG2 CAGA-GFP TGF-b/SMAD3 reporter, GFP fluorescence, 18 h; TGF-beta stimulated, 500 pg/mL final | Potency, µM (highest dose often 46.1 µM), without a hit: top-dose activity, negative = inhibition, actives largely listed as inhibitors | 410,000 compounds, 1.2% hits | AID 588855; note: % is set by controls: 0 for no effect and ±100 for the full control effect; nearly all actives have a fitted effect of over 65% in size
#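 HEPG2 CAGA-GFP reporter cells (1000/well, DMEM with 1% FBS) received compounds, then recombinant TGF-beta at 500 pg/mL final for 18 hours at 37 degrees C. Per-cell GFP summed per well was normalised to unstimulated and stimulated DMSO controls before curve fitting.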
# HT1080 IDH1KD tx: HT-1080 IDH1 knockdown cell toxicity (counter line); HT-1080 IDH1 knockdown viability, ATP luminescence, 48 h; 360,000 compounds, 2% hits; Potency, µM (highest dose often 46.1 µM), for the others: at the highest dose activity, negative = toxicity, usual class: cytotoxic;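 note: 0% = DMSO wells and -100% = cell-free medium wells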
#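 HT-1080-IDH1KD cells (IDH1 knocked down), 750/well in RPMI with 5% FBS, treated with compound 48 h at 37 degrees C. Viability by CellTiter-Glo luminescence, normalised to DMSO and no-cell wells; concentration-response curves classed.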
# HT1080-NT tox: kills 2HG-producing HT-1080-NT fibrosarcoma cells; HT-1080-NT fibrosarcoma viability, CellTiter-Glo ATP luminescence, 48 h; Potency, µM (highest dose often 46.1 µM), for the others: at the highest dose activity, negative = less viability, usual class: cytotoxic; 360,000 compounds, 1.6% hits; AID 686970;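 note: NT is the 2HG producing partner of a matched IDH1 knockdown line; 0% = DMSO-treated cells and -100% = media-only wells without cells; nearly all actives have a fitted effect of over 55% in size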
#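 Read-out is CellTiter-Glo luminescence after 10 minutes at room temperature, following 48 hours' compound treatment of HT-1080-NT cells (750 cells/well, RPMI, 5% FBS, 37 degrees C).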
# * marks the source's active call; other numbers are inactive results; i = inactive; ? = inconclusive; · = no result shown; [ ] = remark or other dose. A selection: hits, their analogues and other compounds. The true share with any hit is near 3.8%. Calls come from the whole dose curve; as a rule, active = well fitted curve in the direction sought with a large enough effect; inconclusive = small, poorly fitted or top-dose-only effect, or another doubt; inactive = no such curve, though single readings can be large; an effect the other way counts as inactive or inconclusive. Potency is the fitted concentration of half-maximal effect.
SMILES,HepG2 viability,ATXN viability,ATXN2 expr inh,TGFb inhibitor,HT1080 IDH1KD tx,HT1080-NT tox
CCC(=O)NCc1nc(-c2cccc(NC(=O)c3ccc(C)s3)c2)oc1C,·,i,·,·,·,·
COc1ccc(OC)c2c(/C=C/c3c(C)[nH]c4ccccc34)ccnc12,-95.5%,·,·,?,·,·
Clc1ccccc1CN1CCC(Cc2ccccc2)CC1,-41.5%,i,8.1%,-21.9%,-3.8%,-11.0%
O=C(Cc1ccc(N2CCNC2=O)cc1)N1CCCC(Nc2ccc(F)c(F)c2)C1 (configuration not stated),-1.1%,i,-19.3%,-24.1%,2.91µM*,3.26µM*
C=CCN(CC=C)S(=O)(=O)c1ccc2nc(NC(=O)C(C)C)sc2c1,-3.7%,i,-25.7%,-1.7%,7.31µM*,3.66µM*
OC(c1ccccc1)(c1nc(-c2cccc(F)c2)cs1)C(F)(F)F (configuration not stated),-89.1%,?,-31.4%,?,?,18.4µM*
COc1cc2c3nnc(-c4ccc(F)cc4)c-3cn(Cc3ccccc3)c2cc1OC,-112.4%,i,15.8µM*,71.0%,?,-4.2%
CCC1(C2CCN(Cc3ccc(C)s3)CC2)NC(=O)N(CC2COc3ccccc3O2)C1=O (configuration not stated),·,i,·,·,·,·
N#CC(C#N)=C(Nc1ccc(F)cc1)SCc1cccc(Br)c1,-74.8%,?,?,1.58µM*,18.4µM*,9.2µM*
COc1cccc2sc(Nc3nc(-c4ccncc4)cs3)nc12,8.3%,i,1.6%,9.5%,2.31µM*,2.31µM*
CCOC(=O)C1(CCOc2ccccc2)CCN(Cc2ccc(OC)c(O)c2)CC1,-36.9%,i,-14.4%,-10.1%,0.0%,10.9%
CN1C(=O)/C(=C\C(=O)c2cccs2)c2ccccc21,-19.3%,?,?,?,?,10.3µM*
C(=C\c1nc2ccccc2[nH]1)/c1ccccc1,10µM*,i,?,-25.2%,18.4µM*,18.4µM*
Cc1ccc(NC(=O)Cn2c(=O)n(CCc3ccccc3)c(=O)c3c4c(sc32)CCCC4)cc1C,-3.4%,i,-6.1%,-1.2%,·,·
COc1cccc(/C=C2/Sc3ccc(C(=O)NCCN4CCCC4)cc3NC2=O)c1,14.1µM*,?,·,?,-8.6%,-11.7%
CCS(=O)(=O)CCSc1nc2ccccc2s1,5.9%,i,6.0%,8.2%,-0.4%,2.9%
Clc1ccccc1N1CCN(Cc2c[nH]c3ccccc23)CC1,-49.0%,i,-22.9%,15.8µM*,18.4µM*,?
COc1ccc2c(c1)-c1nc(-n3ncc(C(=O)NC(C)(C)CO)c3C3CC3)ncc1CC2,·,i,·,·,·,·
CCCCOc1ccc(CSC(=N)N)cc1Cl,-176.1%,?,25.1µM*,?,14.6µM*,18.4µM*
COC(=O)c1cc(NC(=O)c2ccc(Cn3cc(Cl)cn3)o2)cc(C(=O)OC)c1,-5.4%,20µM*,?,-12.0%,?,?
Cc1ccc(C)c(CN2C(=O)c3ccccc3S(=O)c3ccc(C(=O)N4CCCCC4)cc32)c1 (configuration not stated),0.2%,i,16.4%,?,·,·
CC(NC(=O)COC(=O)c1ccc(N(C)C)cc1)c1ccccc1 (configuration not stated),-13.4%,i,-20.1%[11.3 µM],-23.5%,18.4µM*,-21.2%
CCCCNc1c(-c2cccc(SC3CCCCC3)c2)nc2ccc(Cl)cn12,-14.7%,i,-5.2%,-9.6%,-20.6%,-0.3%
O=C(CC(=O)NCc1ccc(Cl)cc1)NCc1ccc(Cl)cc1,4.9%,i,7.3%,6.9%,-10.0%,?
CC(C)NC(=S)N=Nc1c(O)[nH]c2ccc(C(C)C)cc12,-14.5%,3.55µM*,·,?,0.6%,-7.2%
SMILES,HepG2 viability,ATXN viability,ATXN2 expr inh,TGFb inhibitor,HT1080 IDH1KD tx,HT1080-NT tox
O=C(N/N=C/c1cn(-c2ccccc2)nc1-c1cccs1)c1ccncc1,-12.2%,?,-7.5%,-3.8%,-13.9%,2.1%
NNC(=O)c1[nH]c2ccc(Cl)cc2c1-c1ccccc1,-19.4%,i,-17.7%,?,?,?
COc1cccc(NC(CNS(=O)(=O)c2ccc(C)cc2)c2ccccc2)c1 (configuration not stated),-93.8%,?,?,14.1µM*,·,·
CN(C)CCn1cnc2c(c1=N)C(c1ccccc1)c1ccc3ccccc3c1O2 (configuration not stated),-86.4%,·,?,17.8µM*,-15.7%,-28.7%
CN(C)CC/C=C1\c2cc(Cl)ccc2Sc2cc(F)c(F)cc21,-128.5%,i,-21.0%,?,-17.3%,?
COc1ccc(NS(=O)(=O)c2cc(Br)cc3c2N(C(=O)C2CC2)CC3)cc1OC,-12.2%,i,-3.6%,2.2%,·,·
CN(c1ccccc1)c1ccc(/C=C/[N+](=O)[O-])cc1,7.94µM*,·,-1.6%,?,5.8µM*,5.17µM*
O=C(Nc1ccc2ccccc2c1)c1nc(S(=O)(=O)Cc2ccccc2F)ncc1Cl,-61.5%,·,·,?,·,·
O=C(C=CC#Cc1cccc(NS(=O)(=O)c2ccccc2)c1)NO,·,·,-55.4%,·,·,·
COc1ccccc1CCNC(=O)c1ccc(NC(=O)N2CC(C)Sc3ccccc32)cc1 (configuration not stated),-18.7%,?,-15.6%,-4.7%,·,·
CC(C)(C)c1ccc(OCCCCCCN2CCNCC2)cc1,-173.2%,?,?,?,23.1µM*,?
COc1ccc(CN2C(=O)c3cccnc3C2=O)cc1S(=O)(=O)N(C)c1ccc(C)cc1,-0.7%,i,10.1%,-3.1%,2.5%,20.2%
C=C1C(=O)C23CCC4C(C)(C(=O)OC)CCCC4(C)C2CCC1(O)C3 (configuration not stated),2.82µM*,5.32µM*,?,3.16µM*,2.31µM*,9.2µM*
Cc1cccc(Cn2cnc3c(nnn3Cc3ccccc3F)c2=O)c1,8.8%,i,12.6%,-11.9%,-26.1%,-0.6%
Cc1cc(Cl)c(OCCOCCN2CCCC(C)C2)c(Br)c1 (configuration not stated),-7.5%,i,-17.7%,-9.0%,?,18.4µM*
C=CCC[C@@H](Cc1ccc(F)cc1)C(=O)OC[C@@H](Cc1c[nH]c2ccccc12)NC(=O)[C@H](CC=C)CC(=O)NCCO,-83.0%,28.2µM*,?,?,-6.3%,5.5%
COc1ccc(CN2CCc3c([nH]c4ccccc34)C2)c(OC)c1C,-21.0%,i,-36.2%,-0.5%,14.6µM*,?
CCCCCCCCCCCCOC(=O)N1CCN(/[N+]([O-])=N/Oc2ccc([N+](=O)[O-])cc2[N+](C)=O)CC1,-42.3%,·,·,-1.6%,·,·
